Results filed as inconclusive are left out. Activity calls are given as the source filed them. How the source made its calls: active means hit-call score of the fitted dose curve at least 0.9, where 1 is the maximum; inconclusive means response in the unintended direction; inactive means score below 0.9.
molecular target: Estrogen receptor (Homo sapiens) (UniProt P03372); experiment: CCTE_Deisenroth_AIME_384WELL_LUC_Inactive: CCTE's 384-well Estrogen Receptor Transactivation Assay without AIME metabolic competence (ERTA luciferase; metabolism negative), Deisenroth Lab (AID 2284038);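 further: VM7Luc4E2 breast cells given medium preincubated 2 h with S9-free microspheres; hits raise estrogen receptor luciferase signal so potencies reflect agonists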
Method in brief: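 Metabolism-negative mode: AIME lids stamped in alginate-water, no hepatic S9. 2 h chemical incubation → medium onto VM7Luc4E2 ERTA, 24 h. Readout luciferase luminescence; gain-of-signal fit vs 17beta-estradiol. Conc. 0.002 - 200 uM.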

Estrogen receptor (Homo sapiens), sequence (P03372 whole entry, looked up): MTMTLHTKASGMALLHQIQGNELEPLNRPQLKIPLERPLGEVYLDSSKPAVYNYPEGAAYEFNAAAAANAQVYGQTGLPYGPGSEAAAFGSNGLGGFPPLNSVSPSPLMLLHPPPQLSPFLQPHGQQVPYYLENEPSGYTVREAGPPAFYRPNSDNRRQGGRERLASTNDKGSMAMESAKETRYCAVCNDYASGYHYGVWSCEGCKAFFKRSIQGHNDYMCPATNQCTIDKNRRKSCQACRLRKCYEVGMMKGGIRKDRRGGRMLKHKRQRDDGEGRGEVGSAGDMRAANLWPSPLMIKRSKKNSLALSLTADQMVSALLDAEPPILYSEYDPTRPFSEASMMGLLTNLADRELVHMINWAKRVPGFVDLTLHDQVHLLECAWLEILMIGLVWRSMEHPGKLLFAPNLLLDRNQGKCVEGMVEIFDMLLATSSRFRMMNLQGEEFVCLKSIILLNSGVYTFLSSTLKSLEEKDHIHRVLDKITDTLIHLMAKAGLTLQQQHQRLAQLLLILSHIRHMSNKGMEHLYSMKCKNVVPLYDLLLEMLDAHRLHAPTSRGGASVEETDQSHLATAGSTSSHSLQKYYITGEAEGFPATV

SMILES | outcome
Cc1ccc(N)cc1O | inactive
C=CC(=C)CCC=C(C)C | inactive
O=C(O)c1cccc(Oc2ccccc2)c1 | inactive
COc1cccc(-c2ccc(/C=C\CN3CCCCCC3)cc2Cl)c1 | inactive
CC(C)CCO | inactive
Nc1ccc(Nc2ccccc2)cc1 | inactive
O=c1n(CC2CO2)c(=O)n(CC2CO2)c(=O)n1CC1CO1 (stereo unspecified) | inactive
CCCC(=O)OCC | inactive
Cn1c(=O)cc(Oc2ccc(F)cc2F)c2cnc(NCC(C)(C)O)nc21 | inactive
CCCCCCCCO | inactive
O=c1[nH]c2ccc(S(=O)CCN3CCC(Cc4ccc(F)cc4)CC3)cc2o1 (stereo unspecified) | inactive

system: not listed separately; experiment: CCTE_Deisenroth_AIME_384WELL_CTox_Inactive: Cytotoxicity Assessment (CTOX) in CCTE's 384-well Estrogen Receptor Transactivation Assay without AIME metabolic competence (metabolism negative), Deisenroth Lab (AID 2284039);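 further: cell viability via live-cell protease substrate cleaved to fluorescent probe; cells exposed 24 h to medium preincubated 2 h with alginate-water beads without S9; loss of fluorescence signal means loss of viability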
Method in brief: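 Metabolism-negative arm: chemicals (10-point, 0.002 - 200 uM) preincubated 2 h with alginate-water lids, medium moved onto VM7Luc4E2 cells for 24 h. Fluorescent live-cell protease readout; bidirectional curve fit.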

SMILES | outcome | AC50
Cn1c(=O)c2c(ncn2C)n(C)c1=O | inactive | 
Cc1ccc(N)cc1O | inactive | 
CCOCCOCCOCCO | inactive | 
COCCOc1cc2cc(C(=O)NC3CCN(C(C)C)CC3)n(CC(=O)Nc3ccc(Cl)cn3)c2cn1 | inactive | 
O=C(O)c1cc(N=Nc2ccc(S(=O)(=O)Nc3ccccn3)cc2)ccc1O |  | 49.7 µM (active)
O=C(O)c1cccc(Oc2ccccc2)c1 |  | 0.000708 µM (active)
COCCOCCOCCOC | inactive | 
COc1cccc(-c2ccc(/C=C\CN3CCCCCC3)cc2Cl)c1 | inactive | 
CC(C)CCO | inactive | 
Nc1ccc(Nc2ccccc2)cc1 |  | 74.6 µM (active)
CCCCCCc1ccc(O)cc1O |  | 162 µM (active)
COc1ccc2sc(C(=O)Nc3nnn[nH]3)c(OC(C)C)c2c1 | inactive | 
Oc1ccc2c(c1)-c1ccccc1C2 |  | 156 µM (active)
O=c1n(CC2CO2)c(=O)n(CC2CO2)c(=O)n1CC1CO1 (stereo unspecified) |  | 100 µM (active)
CNCc1ccc(NC(=O)c2c[nH]c3c2C(=O)CCC3)cc1 | inactive | 
On1ccccc1=S | inactive | 
CCN(C(=O)c1cc(C)cc(OC[C@H](C)Nc2ccncc2)c1)C(C)C | inactive | 
Nc1cccc(N)c1 | inactive | 
CCOC(=O)c1ccc(C2CCC(NC[C@H](O)COc3ccc(O)c(NS(C)(=O)=O)c3)CC2)cc1 (stereo partly specified) |  | 128 µM (active)
Cn1c(=O)cc(Oc2ccc(F)cc2F)c2cnc(NCC(C)(C)O)nc21 | inactive | 
CC(=O)OCCC(C)C | inactive | 
CC(C)c1cccc(C(C)C)c1N1C(=O)c2ccc(O)cc2C1=O | inactive | 
CC1=CC(=O)CC(C)(C)C1 | inactive | 
CC(C)=CCC/C(C)=C\CO | inactive | 
CCCCCCCCO | inactive | 

— PubChem BioAssay (EPA / NIEHS)
